In the supplement of paper PMC6555819:

system: VDR:RXRa (NR concentration 270 nM, RXRa partner concentration 90 nM); experiment: PBM binding z-score (relative to random genomic background probes); higher = stronger binding; sequences stand for … in GC…GCGATTGACAGCGTAGAATGAAGG
Protocol: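 Protein-binding microarray (Agilent 4x180K custom design, double-stranded 60-nt probes: 5' GC cap, 34-nt variable region, 24-nt constant primer region; full probe sequence given). Purified or IVT nuclear receptor:RXRα heterodimers (3:1 NR:RXRα, mostly 270:90 nM) or homodimers were incubated for 1 h in PBS with 2% milk and no ligand, then detected with Alexa488 antibodies. Fluorescence from o1-orientation probes (~5 replicates averaged) was converted to z-scores against 500 random hg19 background probes. Variable regions are seed direct-repeat (DR0–DR5) sites, all their single-nucleotide variants and half-site ablations.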

Sequence | PBM binding z-score
TGGCCTAGGTCATGGGCCAGTATACCACGCGAAC | 1.62
TCGAGTAGGATACGGGGGCATTCAGGGATGAAGA | 2.49
CCTAGCAGGCCAGGTTCACTCAAGCATTTCGCTT | 2.09
TAGCATAGGTCATGCGGGCCAGTATAGTGTCGGC | 4.32
CCGAGTAGGTTACGAGGGGGCATTCCGTGCGAAT | 4.84
TCCAGTAGGTTACGGGGGCATTCAGGGATGAAGA | 4.04
TCGACTAGGTTACGGGGGCATTCAGGGATGAAGA | 4.04
CGTCCAAGGTCATAGGAGGTCATTGAAGACAGAT | 7.27
CTATGTAGGTTAAGGGGCTCATTCAGTTTGAAAG | 0.993
GCTTACGGGTGAAAGGTTATAGCATGAATAGAAT | 2.17
CGTCCAAGGTCAGCAGGTCACTGAAAGCGACGTG | 4.5
CGAACTAGGTCGAAGGACAGTGAAAGGCGACGTA | -0.183
CGAACTAAGTCATTGACAGGACAGTGAATAGTAA | -0.19
CCTCGGAGGACAACAGGATGTCAGAGCTGCCAGA | -0.45
GCTTACGGGTCAAAGGTTATAACATGAATAGAAT | 5.68
ATATGTAGGGTAGGGTCATTCAGAAAGTAGGGAA | 4.48
CGAACTAAGTCACCAGGACAGTGAAGAGGTTGGA | -0.118
AGTCAAATTTCACTAGGTAACGTAAGATTCAGCT | 0.337
TCTAGTTGGTCACGGAGGTCACACGCGACGGGTA | 5.87
ACTCGGAGGACAAAGGTGAGAGCTACGCCAGTGA | 0.122

Sequence | PBM binding z-score
CGAACTAGGTCCCCAGGACAGTGAAGAGGTTGGA | -0.892
ATATCTAGGTTAGGGTCATTCAGAAAGTAGGGAA | 4.41
ATCTCTAGGTTAAAGTTCAGTGAATCCCGAGGAT | 2.76
ATATGTAGGTTAGGGTAATTCAGAAAGTAGGGAA | 1.09
GATACAGGGTCATCTAGAGGCCAGAGTATGGAAA | 5.14
CGATGTAGGTTAAGGGGGTCATTCAGTTTGAAAG | 7.68
CGCACTAGGTCACCAGGACAGTGAAGAGGTTGGA | 1.87
CGAACTAGGTCACCAGGACATTGAAGAGGTTGGA | 2.31
CCGAGTAGGTTCCGAGGGGGCATTCAGTGCGAAT | 4.09
GCTTACGGGTCAAAGGTTATAGTATGAATAGAAT | 5.76
CTATGTTGGTTAAGGGGGTCATTCAGTTTGAAAG | 6.64
CCTGGCAGGCCAGGGTCACTCAAGCATTTCGCTT | 2.52
CGTCAAAGTTCTAGGTAACGTAACAGAAAGCAGC | 0.0814
TCATATAGGTAATAAAGGTGAAAGTCGGCATCTA | 1.42
CCTTACGGGTCACGGGGTTATAGCACGACGAGCG | 5.75
CGAACTAGGTAACCAGGACAGTGAAGAGGTTGGA | -0.0408
CCTTACGGGTCTAGGTTATAGCACGGGTGGTACG | -0.339
ATGTGTAGGTTACATCCGGGTCATTCAGGCTATG | 4.22
ATATGTAGGTTACGGTCATTCAGAAAGTAGGGAA | 1.54
CGAACTAGCTCACCAGGACAGTGAAGAGGTTGGA | -0.616
